Growth data for eight molecules are collected here from PubChem BioAssay (NCI).

This is part of a sample that, as a whole, favours compounds with a hit. Of some 83,000 tested, about 20% had one in any assay.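 Cells were grown in 96-well plates and exposed to the test compound at a single concentration for 48 hours; results are reported as percent growth, with values below 10 considered active.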 A number with no mark means an inactive call. Activity calls are given as the source filed them.

Among the test systems are NCI-H23 lung; NCI-H226 lung; NCI-H322M lung; HOP-62 NSCLC; NCI-H460 lung; NCI-H522 lung; A549/ATCC NSCLC; 786-0 renal; COLO 205 colon; DU-145 prostate; K-562 leukemia; MALME-3M melanoma; MDA-MB-231 breast; RXF 393 renal; SF-268 CNS; SF-295 CNS; SF-539 CNS; HCT-15 colon; UACC-257 melanoma; M14 melanoma.
Holding throughout (assay): NCI-60 one-dose screen, 48 h (100 = growth as untreated, 0 = no growth, -100 = all killed)
Common to all, as to conditions: 10 µM

On to `COc1ccc(Nc2cc(C)nc(NCCCNc3ccnc4cc(Cl)ccc34)n2)cc1`, for which the growth in the test on NCI-H23 lung is 63.2%; with NCI-H226 lung, 110%; with NCI-H322M lung, -3.79% (active); in the test on HOP-62 NSCLC it was 18.7%; in the test on NCI-H460 lung, -4.78% (active); in the test on NCI-H522 lung it was -74% (active). Moreover, the growth was -44.7% (active) in the test on A549/ATCC NSCLC; -97.7% (active) in the test with 786-0 renal; -96.3% (active) in the test on COLO 205 colon; 28% in the test on DU-145 prostate; -42.2% (active) in the test with K-562 leukemia; -86.2% (active) in the test on MALME-3M melanoma. Moreover, the growth was -67.7% (active) in the test with MDA-MB-231 breast; -90.4% (active) in the test with RXF 393 renal; -54.5% (active) in the test on SF-268 CNS; -78.8% (active) in the test with SF-295 CNS; -100% (active) in the test on SF-539 CNS; -55.8% (active) with HCT-15 colon.
Turning to `COc1cc(-c2nc(-c3nnc(-c4ccccc4Cl)o3)c3ccccn23)cc(OC)c1OC`, the growth was 91.1% in the test on NCI-H23 lung; 84% in the test on NCI-H226 lung; 88.3% with NCI-H322M lung; 87.2% in the test with HOP-62 NSCLC; 95.4% with NCI-H460 lung; 78.4% in the test with NCI-H522 lung. In addition, the growth in the test on A549/ATCC NSCLC is 72%; with 786-0 renal it was 105%; in the test with COLO 205 colon, 85.4%; in the test on DU-145 prostate, 98.5%; in the test on K-562 leukemia, 65.8%; in the test on MALME-3M melanoma, 119%. The growth in the test on MDA-MB-231 breast was 90.7%; in the test on RXF 393 renal, 90.8%; with SF-295 CNS, 77.9%; in the test on SF-539 CNS, 88.3%; in the test on UACC-257 melanoma it was 91.4%; with M14 melanoma it was 112%. Also, the growth with HCT-15 colon was 73.3%.
For `COc1ccc(-c2nc3ncccn3c2-c2nnc(-c3ccsc3C)o2)cc1`, the growth in the test with NCI-H23 lung is 80.5%; in the test with NCI-H226 lung, 61.6%; in the test with NCI-H322M lung, 84.4%; in the test on HOP-62 NSCLC, 23.8%; in the test on NCI-H460 lung it was 59.9%; in the test with NCI-H522 lung, 53.6%. Also, the growth with A549/ATCC NSCLC is 78.8%; in the test on 786-0 renal, 90.9%; with COLO 205 colon, 110%; with DU-145 prostate it was 88.3%; in the test with K-562 leukemia, 92.2%; in the test on MALME-3M melanoma it was 80.8%. Besides, the growth in the test with MDA-MB-231 breast is 80.6%; in the test on RXF 393 renal, 82.8%; with SF-295 CNS it was 80.3%; in the test on SF-539 CNS, 86.4%; with UACC-257 melanoma, 78.4%; in the test on M14 melanoma, 107%. In addition, the growth with HCT-15 colon is 88.9%.
`COc1cc(Nc2ccnc(NCCCNc3ccnc4cc(Cl)ccc34)n2)cc(OC)c1`: the growth in the test with NCI-H23 lung was 55.8%; with NCI-H226 lung it was 87.6%; in the test on NCI-H322M lung it was 15.2%; in the test with HOP-62 NSCLC it was 27.4%; in the test on NCI-H460 lung it was -4.19% (active); with NCI-H522 lung, -44.8% (active). The growth is 11.9% with A549/ATCC NSCLC; -90.9% (active) with 786-0 renal; -92.2% (active) in the test on COLO 205 colon; 34.3% in the test with DU-145 prostate; -51.1% (active) with K-562 leukemia; -87.7% (active) in the test on MALME-3M melanoma. Besides, the growth in the test with MDA-MB-231 breast is -54.6% (active); in the test on RXF 393 renal, -83.3% (active); in the test with SF-268 CNS, -19.9% (active); in the test with SF-295 CNS it was -75.9% (active); in the test with SF-539 CNS, -98.5% (active); in the test on M14 melanoma it was -85.6% (active). In the test on HCT-15 colon, the growth is 0.0216% (active).
`Nc1ccc2c(c1)C1(CCC2)NC(=O)NC1=O` (stereo unspecified): the growth with NCI-H23 lung is 103%; with NCI-H226 lung it was 92.1%; in the test with NCI-H322M lung, 103%; in the test with HOP-62 NSCLC, 101%; in the test with NCI-H460 lung it was 103%; in the test with NCI-H522 lung, 98.6%. Also, the growth in the test on A549/ATCC NSCLC is 99.5%; with 786-0 renal, 100%; in the test on COLO 205 colon, 105%; in the test with DU-145 prostate it was 114%; in the test with K-562 leukemia, 95.8%; with MALME-3M melanoma, 101%. Further, the growth with MDA-MB-231 breast was 101%; with RXF 393 renal, 96.1%; in the test with SF-268 CNS it was 100%; with SF-295 CNS, 108%; in the test with SF-539 CNS, 93%; in the test with M14 melanoma, 100%. For the same molecule, the growth in the test on HCT-15 colon was 92.7%.
Take `CC12O[C@H](C[C@@H](O)[C@H]1O)n1c3ccccc3c3c4c(c5c6ccccc6n2c5c31)C(=O)N(CCCN)C4=O`: the growth with NCI-H23 lung is 28.9%; with NCI-H226 lung, 27.4%; with NCI-H322M lung, 56.3%; in the test on HOP-62 NSCLC it was 25.3%; with NCI-H460 lung, 10.4%; with NCI-H522 lung it was -2.33% (active). Further, the growth in the test with A549/ATCC NSCLC was 31.5%; in the test with 786-0 renal, 53.9%; with COLO 205 colon, 12.9%; in the test with DU-145 prostate it was 60.8%; with K-562 leukemia, 15.5%; in the test on MALME-3M melanoma, 33.4%. The growth in the test with MDA-MB-231 breast was 41.1%; in the test on RXF 393 renal, 26.4%; with SF-268 CNS, 36.5%; in the test on SF-295 CNS, 51%; in the test with SF-539 CNS it was 39.1%; in the test on M14 melanoma it was 37.1%. Also, the growth in the test with HCT-15 colon was 96.4%.
Take `O=C(Nc1cccc(Br)c1)c1cc(=O)[nH]c2ccccc12`: the growth was 103% in the test with NCI-H23 lung; 82.9% in the test on NCI-H226 lung; 94.2% in the test with NCI-H322M lung; 64.3% with HOP-62 NSCLC; 105% with NCI-H460 lung; 86.7% in the test with NCI-H522 lung. Moreover, the growth in the test with A549/ATCC NSCLC is 94.1%; in the test on 786-0 renal, 103%; with COLO 205 colon, 85.1%; in the test on DU-145 prostate it was 110%; with K-562 leukemia, 55.8%; in the test on MALME-3M melanoma, 101%. For the same molecule, the growth with MDA-MB-231 breast was 93.6%; in the test with RXF 393 renal it was 77.4%; with SF-268 CNS, 94.8%; in the test on SF-295 CNS, 112%; in the test on SF-539 CNS, 92%; in the test on M14 melanoma, 104%. Moreover, the growth in the test on HCT-15 colon was 92.4%.
For the molecule `COc1ccc(-c2nnc(-c3c(-c4ccccc4)nc4ncccn34)o2)cc1OC`, the growth was 97.2% in the test on NCI-H23 lung; 93.2% in the test on NCI-H226 lung; 94.2% in the test on NCI-H322M lung; 84.6% with HOP-62 NSCLC; 107% in the test on NCI-H460 lung; 94.2% in the test on NCI-H522 lung. Besides, the growth in the test on A549/ATCC NSCLC is 96%; with 786-0 renal, 102%; with COLO 205 colon it was 100%; in the test on DU-145 prostate it was 109%; in the test on K-562 leukemia it was 88.8%; in the test on MALME-3M melanoma it was 121%. Besides, the growth was 91.3% with MDA-MB-231 breast; 98.3% in the test with RXF 393 renal; 101% in the test on SF-295 CNS; 94.5% in the test with SF-539 CNS; 96.7% with UACC-257 melanoma; 119% in the test on M14 melanoma. Also, the growth in the test with HCT-15 colon is 100%.
